Here are results for one sequence from paper PMC7862700, “An all-to-all approach to the identification of sequence-specific readers for epigenetic DNA modifications on cytosine”.

Assay in all cases: DAPPL (digital affinity profiling via proximity ligation, sequencing); 10 mM Tris-HCl pH 7.5, 50 mM NaCl, 1 mM DTT, 4% glycerol, room temperature, 30 min; GST-TFs on glutathione beads, 16-mer random dsDNA library, 0.1% formaldehyde crosslink after washing; high values mean tight binding
One test concerns the target T1, FLI1 (Homo sapiens, UniProt Q01543 1-452).
T1 sequence: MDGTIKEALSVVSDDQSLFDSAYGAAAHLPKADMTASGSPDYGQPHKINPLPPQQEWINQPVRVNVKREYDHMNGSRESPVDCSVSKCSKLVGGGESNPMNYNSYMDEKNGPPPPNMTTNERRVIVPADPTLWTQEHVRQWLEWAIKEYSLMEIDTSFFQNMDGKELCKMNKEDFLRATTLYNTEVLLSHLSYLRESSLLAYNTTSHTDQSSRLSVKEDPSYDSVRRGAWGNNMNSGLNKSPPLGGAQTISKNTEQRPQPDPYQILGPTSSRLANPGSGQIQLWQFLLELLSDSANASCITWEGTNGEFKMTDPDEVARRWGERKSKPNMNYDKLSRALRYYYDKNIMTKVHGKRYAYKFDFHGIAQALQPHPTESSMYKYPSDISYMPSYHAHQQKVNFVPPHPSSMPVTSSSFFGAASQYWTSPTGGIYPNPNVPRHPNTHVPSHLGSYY
Conditions: protein: recombinant; tags: N-terminal GST; dsDNA, one strand shown. The procedure, abridged: (§1)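 Pools were built from human transcription factors expressed in yeast as GST fusions, captured on glutathione beads and DNA-barcoded, along with a tag-only sample. Incubation with 200 nmole of a 16-mer random double-stranded DNA library lasted 30 min at room temperature in Tris/NaCl/DTT/glycerol buffer, and was followed by washing, 0.1% formaldehyde crosslinking, proximity ligation, PCR amplification and Illumina NextSeq500 sequencing. Binding signal is the quotient of each hexamer's read frequency for a factor and its frequency for the tag-only sample.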

The next test deals with T2, ELK1 (Homo sapiens, UniProt P19419 1-428).
T2 sequence: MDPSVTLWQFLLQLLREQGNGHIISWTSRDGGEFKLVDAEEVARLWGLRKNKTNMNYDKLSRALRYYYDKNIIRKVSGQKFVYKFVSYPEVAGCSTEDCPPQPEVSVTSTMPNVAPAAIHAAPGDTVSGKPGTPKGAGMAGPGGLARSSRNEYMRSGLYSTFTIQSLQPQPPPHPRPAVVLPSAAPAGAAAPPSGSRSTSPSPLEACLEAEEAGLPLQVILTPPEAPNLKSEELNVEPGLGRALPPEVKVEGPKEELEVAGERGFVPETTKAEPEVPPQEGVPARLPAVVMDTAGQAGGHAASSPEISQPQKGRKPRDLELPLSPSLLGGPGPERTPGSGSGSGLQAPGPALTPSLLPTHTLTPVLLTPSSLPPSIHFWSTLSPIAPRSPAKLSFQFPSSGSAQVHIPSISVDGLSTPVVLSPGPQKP
Conditions: protein: recombinant; tags: N-terminal GST; dsDNA, one strand shown. The procedure, abridged: as §1

A further test deals with T3, GABPA (Homo sapiens, UniProt Q06546 1-454).
T3 sequence: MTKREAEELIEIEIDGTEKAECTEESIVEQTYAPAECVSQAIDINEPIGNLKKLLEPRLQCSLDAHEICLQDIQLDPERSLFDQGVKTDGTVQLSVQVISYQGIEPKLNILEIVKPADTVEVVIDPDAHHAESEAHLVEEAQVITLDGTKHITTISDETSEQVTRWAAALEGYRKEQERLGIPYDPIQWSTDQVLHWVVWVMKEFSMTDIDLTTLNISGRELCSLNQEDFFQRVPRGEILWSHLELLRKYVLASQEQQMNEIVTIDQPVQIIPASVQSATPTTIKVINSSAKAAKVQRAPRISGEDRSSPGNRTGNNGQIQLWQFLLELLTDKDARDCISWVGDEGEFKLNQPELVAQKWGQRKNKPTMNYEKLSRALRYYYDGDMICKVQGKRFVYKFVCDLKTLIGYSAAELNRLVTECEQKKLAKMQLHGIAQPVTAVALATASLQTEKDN
Conditions: protein: recombinant; tags: N-terminal GST; dsDNA, one strand shown. A digest of the protocol: as §1

The target of another test is T4, ERG (Homo sapiens, UniProt P11308 1-479).
T4 sequence: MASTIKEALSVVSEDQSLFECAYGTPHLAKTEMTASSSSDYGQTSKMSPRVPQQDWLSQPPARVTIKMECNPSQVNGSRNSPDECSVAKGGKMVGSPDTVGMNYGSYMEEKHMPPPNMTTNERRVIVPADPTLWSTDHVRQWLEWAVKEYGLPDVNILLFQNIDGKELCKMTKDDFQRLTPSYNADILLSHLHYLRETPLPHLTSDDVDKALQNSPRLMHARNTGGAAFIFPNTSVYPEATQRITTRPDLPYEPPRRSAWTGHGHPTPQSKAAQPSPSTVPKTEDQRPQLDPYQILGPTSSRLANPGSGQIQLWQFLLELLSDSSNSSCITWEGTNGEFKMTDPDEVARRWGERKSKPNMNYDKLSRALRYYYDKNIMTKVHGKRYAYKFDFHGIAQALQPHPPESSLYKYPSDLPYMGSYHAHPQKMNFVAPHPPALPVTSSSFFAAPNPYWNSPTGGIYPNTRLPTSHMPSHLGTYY
Conditions: protein: recombinant; tags: N-terminal GST; dsDNA, one strand shown. The procedure, abridged: as §1

A further test has as its target ELF1 (Homo sapiens, UniProt P32519 1-619). The following applies: protein: recombinant; tags: N-terminal GST; dsDNA, one strand shown. The procedure, abridged:
as §1

The target of another test is T5, EHF (Homo sapiens, UniProt Q9NZC4 1-300).
T5 sequence: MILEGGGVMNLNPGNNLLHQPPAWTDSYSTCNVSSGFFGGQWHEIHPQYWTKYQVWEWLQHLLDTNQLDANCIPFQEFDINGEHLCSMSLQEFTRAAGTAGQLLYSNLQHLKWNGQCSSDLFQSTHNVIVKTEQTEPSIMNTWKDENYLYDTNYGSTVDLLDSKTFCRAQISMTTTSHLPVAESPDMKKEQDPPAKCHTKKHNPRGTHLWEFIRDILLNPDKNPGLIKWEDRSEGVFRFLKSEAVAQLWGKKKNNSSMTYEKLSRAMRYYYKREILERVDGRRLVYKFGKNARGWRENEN
The following applies: protein: recombinant; tags: N-terminal GST; dsDNA, one strand shown. The procedure, abridged: as §1

For the next test, the target named is SPI1 (Homo sapiens, UniProt P17947 1-270). The following applies: protein: recombinant; tags: N-terminal GST; dsDNA, one strand shown. A digest of the protocol: as §1
For another test, the target named is SPIB (Homo sapiens, UniProt Q01892 1-262). The following applies: protein: recombinant; tags: N-terminal GST; dsDNA, one strand shown. The procedure, abridged: as §1
SPIB, sequence (Q01892 whole entry): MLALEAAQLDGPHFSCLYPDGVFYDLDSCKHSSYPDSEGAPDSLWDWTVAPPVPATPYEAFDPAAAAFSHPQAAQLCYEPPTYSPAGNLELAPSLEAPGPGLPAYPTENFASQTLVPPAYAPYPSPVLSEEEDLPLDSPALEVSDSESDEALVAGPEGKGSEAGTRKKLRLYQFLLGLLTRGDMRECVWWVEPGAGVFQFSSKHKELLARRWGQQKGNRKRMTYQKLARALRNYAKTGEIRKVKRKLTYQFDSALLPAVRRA
The target in the next test is T6, ELK3 (Homo sapiens, UniProt P41970 1-407).
T6 sequence: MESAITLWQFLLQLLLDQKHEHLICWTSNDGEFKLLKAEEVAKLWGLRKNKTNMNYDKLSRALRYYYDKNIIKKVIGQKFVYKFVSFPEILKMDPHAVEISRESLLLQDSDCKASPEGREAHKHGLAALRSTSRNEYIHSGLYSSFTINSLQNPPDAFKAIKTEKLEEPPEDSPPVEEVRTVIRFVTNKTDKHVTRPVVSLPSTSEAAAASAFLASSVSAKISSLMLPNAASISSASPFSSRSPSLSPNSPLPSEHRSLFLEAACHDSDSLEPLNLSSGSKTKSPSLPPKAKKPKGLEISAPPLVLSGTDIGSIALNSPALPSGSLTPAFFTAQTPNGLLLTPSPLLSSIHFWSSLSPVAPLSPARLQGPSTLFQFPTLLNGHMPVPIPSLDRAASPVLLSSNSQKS
Conditions: protein: recombinant; tags: N-terminal GST; dsDNA, one strand shown. A digest of the protocol: as §1

In another test the target is T7, FEV (Homo sapiens, UniProt Q99581 1-238).
T7 sequence: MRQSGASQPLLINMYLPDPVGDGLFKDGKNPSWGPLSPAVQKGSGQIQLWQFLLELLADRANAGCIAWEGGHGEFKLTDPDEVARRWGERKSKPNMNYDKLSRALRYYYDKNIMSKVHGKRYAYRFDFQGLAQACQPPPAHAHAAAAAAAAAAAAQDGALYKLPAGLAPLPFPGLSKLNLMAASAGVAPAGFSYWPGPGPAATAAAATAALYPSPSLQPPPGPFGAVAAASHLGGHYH
The following applies: protein: recombinant; tags: N-terminal GST; dsDNA, one strand shown. A digest of the protocol:
as §1

In another test the target is ETV5 (Homo sapiens, UniProt P41161 1-510). The following applies: protein: recombinant; tags: N-terminal GST; dsDNA, one strand shown. The procedure, abridged: as §1
ETV5, sequence (P41161 whole entry): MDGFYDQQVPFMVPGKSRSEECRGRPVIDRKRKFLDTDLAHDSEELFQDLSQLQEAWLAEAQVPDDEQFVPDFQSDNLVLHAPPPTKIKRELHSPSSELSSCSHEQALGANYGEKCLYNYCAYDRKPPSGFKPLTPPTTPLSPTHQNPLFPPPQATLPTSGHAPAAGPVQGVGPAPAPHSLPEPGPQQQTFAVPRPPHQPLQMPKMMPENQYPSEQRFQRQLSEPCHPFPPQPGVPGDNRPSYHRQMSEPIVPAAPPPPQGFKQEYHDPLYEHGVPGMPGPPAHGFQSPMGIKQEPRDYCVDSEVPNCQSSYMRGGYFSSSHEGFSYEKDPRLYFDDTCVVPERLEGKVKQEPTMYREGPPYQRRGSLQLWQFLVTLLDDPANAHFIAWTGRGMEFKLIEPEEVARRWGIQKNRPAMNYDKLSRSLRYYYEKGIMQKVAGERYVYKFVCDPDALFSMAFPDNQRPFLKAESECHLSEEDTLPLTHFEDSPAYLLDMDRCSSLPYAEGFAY
Another test has as its target HSF1 (Homo sapiens, UniProt Q00613 1-529). The following applies: protein: recombinant; tags: N-terminal GST; chain copies: 3; dsDNA, one strand shown. A digest of the protocol: as §1
A further test addresses T8, SPIC (Homo sapiens, UniProt Q8N5J4 1-248).
T8 sequence: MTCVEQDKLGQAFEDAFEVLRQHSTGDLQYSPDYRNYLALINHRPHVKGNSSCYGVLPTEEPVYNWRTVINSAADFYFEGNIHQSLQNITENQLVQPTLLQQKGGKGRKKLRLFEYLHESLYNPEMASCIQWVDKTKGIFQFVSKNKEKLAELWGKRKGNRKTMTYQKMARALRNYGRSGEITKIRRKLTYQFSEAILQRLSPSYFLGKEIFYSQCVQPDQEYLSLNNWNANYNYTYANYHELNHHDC
The following applies: protein: recombinant; tags: N-terminal GST; dsDNA, one strand shown. A digest of the protocol: as §1

In a further test the target is ELF4 (Homo sapiens, UniProt Q99607 1-663). The following applies: protein: recombinant; tags: N-terminal GST; dsDNA, one strand shown. The procedure, abridged:
as §1

The next test concerns the target T9, ELK4 (Homo sapiens, UniProt P28324-2 1-405).
T9 sequence: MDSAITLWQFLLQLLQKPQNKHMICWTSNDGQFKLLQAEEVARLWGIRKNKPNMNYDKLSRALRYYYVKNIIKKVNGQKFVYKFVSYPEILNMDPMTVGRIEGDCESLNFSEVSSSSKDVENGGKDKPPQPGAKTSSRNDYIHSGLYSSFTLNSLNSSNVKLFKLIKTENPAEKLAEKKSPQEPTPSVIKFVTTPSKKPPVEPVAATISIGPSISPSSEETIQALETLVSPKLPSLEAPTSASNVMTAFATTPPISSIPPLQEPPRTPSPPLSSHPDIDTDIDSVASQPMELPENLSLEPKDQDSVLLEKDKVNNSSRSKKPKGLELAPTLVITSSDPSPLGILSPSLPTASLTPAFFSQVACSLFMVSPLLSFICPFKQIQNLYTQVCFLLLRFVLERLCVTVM
Conditions: protein: recombinant; tags: N-terminal GST; dsDNA, one strand shown. A digest of the protocol:
as §1

A further test addresses T10, ETV2 (Homo sapiens, UniProt O00321 1-342).
T10 sequence: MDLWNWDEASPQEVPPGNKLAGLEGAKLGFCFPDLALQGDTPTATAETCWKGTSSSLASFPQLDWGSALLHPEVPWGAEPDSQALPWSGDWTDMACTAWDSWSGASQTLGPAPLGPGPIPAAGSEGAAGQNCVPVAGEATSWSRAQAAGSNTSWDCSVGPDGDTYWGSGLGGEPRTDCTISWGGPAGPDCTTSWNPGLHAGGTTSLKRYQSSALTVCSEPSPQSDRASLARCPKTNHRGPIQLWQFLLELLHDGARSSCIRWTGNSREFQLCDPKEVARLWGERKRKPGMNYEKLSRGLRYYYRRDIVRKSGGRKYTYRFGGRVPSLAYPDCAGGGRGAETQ
The following applies: protein: recombinant; tags: N-terminal GST; dsDNA, one strand shown. A digest of the protocol:
as §1

The target in the next test is T11, ELF3 (Homo sapiens, UniProt P78545 1-371).
T11 sequence: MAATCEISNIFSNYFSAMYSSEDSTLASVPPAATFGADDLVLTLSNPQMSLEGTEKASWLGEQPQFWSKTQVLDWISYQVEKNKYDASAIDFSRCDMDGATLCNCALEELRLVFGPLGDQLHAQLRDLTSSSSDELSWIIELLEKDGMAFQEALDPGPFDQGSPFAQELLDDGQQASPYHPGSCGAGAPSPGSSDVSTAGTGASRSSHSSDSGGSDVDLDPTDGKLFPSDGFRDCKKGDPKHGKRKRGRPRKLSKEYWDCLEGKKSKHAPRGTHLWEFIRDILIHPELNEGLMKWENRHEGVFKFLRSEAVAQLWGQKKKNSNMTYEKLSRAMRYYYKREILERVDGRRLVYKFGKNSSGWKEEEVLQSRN
The following applies: protein: recombinant; tags: N-terminal GST; dsDNA, one strand shown. A digest of the protocol:
as §1

A further test addresses CRX (Homo sapiens, UniProt O43186 1-299). Conditions: protein: recombinant; tags: N-terminal GST; dsDNA, one strand shown. The procedure, abridged:
as §1

For a further test, the target named is ETV1 (Homo sapiens, UniProt P50549 1-477). Conditions: protein: recombinant; tags: N-terminal GST; dsDNA, one strand shown. A digest of the protocol: as §1
ETV1, sequence (P50549 whole entry): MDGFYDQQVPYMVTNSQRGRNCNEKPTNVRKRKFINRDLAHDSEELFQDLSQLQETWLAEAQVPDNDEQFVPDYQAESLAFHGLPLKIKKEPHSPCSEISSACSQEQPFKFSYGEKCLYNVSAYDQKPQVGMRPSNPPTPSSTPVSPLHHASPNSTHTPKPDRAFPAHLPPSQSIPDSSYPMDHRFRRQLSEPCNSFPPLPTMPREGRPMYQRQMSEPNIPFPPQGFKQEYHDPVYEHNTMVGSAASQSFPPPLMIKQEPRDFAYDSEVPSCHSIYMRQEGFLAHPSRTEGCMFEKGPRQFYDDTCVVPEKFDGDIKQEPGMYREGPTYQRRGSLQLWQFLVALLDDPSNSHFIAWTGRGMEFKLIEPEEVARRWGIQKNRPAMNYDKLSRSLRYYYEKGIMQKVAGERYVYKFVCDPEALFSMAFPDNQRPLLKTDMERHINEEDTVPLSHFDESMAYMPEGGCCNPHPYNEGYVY

ELF4, sequence (Q99607 whole entry): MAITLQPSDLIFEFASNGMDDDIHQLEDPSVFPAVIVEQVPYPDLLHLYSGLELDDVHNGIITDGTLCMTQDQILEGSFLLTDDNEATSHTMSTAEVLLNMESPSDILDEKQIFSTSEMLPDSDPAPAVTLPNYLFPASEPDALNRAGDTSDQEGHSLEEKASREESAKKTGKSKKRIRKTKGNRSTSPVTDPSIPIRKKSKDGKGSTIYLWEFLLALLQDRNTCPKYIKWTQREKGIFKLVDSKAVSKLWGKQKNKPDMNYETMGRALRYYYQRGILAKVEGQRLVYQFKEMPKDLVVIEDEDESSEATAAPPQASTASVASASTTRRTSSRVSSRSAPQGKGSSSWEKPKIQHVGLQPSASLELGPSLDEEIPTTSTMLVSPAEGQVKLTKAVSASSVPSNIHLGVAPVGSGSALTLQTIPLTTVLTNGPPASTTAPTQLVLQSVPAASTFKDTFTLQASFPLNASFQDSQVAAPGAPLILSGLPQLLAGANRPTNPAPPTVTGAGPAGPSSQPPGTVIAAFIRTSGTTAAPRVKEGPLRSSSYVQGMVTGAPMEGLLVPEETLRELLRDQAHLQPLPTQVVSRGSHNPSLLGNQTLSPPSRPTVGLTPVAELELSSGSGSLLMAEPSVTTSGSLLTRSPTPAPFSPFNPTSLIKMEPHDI
ELF1, sequence (P32519 whole entry): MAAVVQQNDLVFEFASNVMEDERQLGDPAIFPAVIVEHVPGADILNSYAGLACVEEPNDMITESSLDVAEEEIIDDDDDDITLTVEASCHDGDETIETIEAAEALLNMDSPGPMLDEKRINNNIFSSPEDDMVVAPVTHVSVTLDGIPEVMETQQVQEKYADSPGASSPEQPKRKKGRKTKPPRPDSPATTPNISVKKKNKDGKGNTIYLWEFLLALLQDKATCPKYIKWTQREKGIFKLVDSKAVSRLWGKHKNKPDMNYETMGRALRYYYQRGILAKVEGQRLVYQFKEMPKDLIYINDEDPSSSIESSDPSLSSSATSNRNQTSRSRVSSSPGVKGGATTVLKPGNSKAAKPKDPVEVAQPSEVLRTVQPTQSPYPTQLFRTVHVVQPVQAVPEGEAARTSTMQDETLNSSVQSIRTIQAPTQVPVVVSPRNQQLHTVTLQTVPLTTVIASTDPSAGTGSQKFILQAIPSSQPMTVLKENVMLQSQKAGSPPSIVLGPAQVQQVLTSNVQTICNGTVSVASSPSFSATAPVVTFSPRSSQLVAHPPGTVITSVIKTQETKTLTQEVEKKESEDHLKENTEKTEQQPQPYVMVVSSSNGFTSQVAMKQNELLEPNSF
HSF1, sequence (Q00613 whole entry): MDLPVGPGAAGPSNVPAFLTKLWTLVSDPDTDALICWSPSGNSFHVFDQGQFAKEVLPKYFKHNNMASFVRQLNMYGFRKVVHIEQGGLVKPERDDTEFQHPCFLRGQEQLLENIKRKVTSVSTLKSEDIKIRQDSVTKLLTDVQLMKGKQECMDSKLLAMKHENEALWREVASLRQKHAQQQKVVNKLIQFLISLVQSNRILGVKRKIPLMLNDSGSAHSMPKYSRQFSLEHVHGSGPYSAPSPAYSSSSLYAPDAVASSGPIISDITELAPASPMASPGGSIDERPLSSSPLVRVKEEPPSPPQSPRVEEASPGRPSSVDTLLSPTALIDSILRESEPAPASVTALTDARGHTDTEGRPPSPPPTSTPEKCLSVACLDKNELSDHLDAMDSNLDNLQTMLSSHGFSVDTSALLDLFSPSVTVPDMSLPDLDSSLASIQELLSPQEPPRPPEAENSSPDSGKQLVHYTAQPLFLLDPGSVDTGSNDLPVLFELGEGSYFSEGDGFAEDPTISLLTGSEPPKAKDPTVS
CRX, sequence (O43186 whole entry): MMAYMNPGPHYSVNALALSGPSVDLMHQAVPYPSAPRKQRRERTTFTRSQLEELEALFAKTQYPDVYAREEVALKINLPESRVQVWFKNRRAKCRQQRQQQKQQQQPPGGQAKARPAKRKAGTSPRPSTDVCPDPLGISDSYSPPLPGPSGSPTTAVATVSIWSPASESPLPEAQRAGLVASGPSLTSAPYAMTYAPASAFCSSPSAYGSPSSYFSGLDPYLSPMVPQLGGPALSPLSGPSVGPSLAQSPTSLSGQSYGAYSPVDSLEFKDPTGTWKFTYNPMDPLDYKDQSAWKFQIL

As to CCTTCA, the binding signal with FLI1 was 1.49 fold enrichment (6-mer frequency, TF over GST control); in the test with ELK1, 1.43 fold enrichment (6-mer frequency, TF over GST control); in the test with GABPA it was 1.46 fold enrichment (6-mer frequency, TF over GST control); with ERG, 1.45 fold enrichment (6-mer frequency, TF over GST control); in the test with ELF1, 1.51 fold enrichment (6-mer frequency, TF over GST control); with EHF it was 1.26 fold enrichment (6-mer frequency, TF over GST control). In addition, the binding signal with SPI1 was 1.36 fold enrichment (6-mer frequency, TF over GST control); with SPIB, 1.46 fold enrichment (6-mer frequency, TF over GST control); in the test with ELK3, 1.16 fold enrichment (6-mer frequency, TF over GST control); with FEV, 1.48 fold enrichment (6-mer frequency, TF over GST control); with ETV5, 1.45 fold enrichment (6-mer frequency, TF over GST control); with HSF1, 1.36 fold enrichment (6-mer frequency, TF over GST control). Moreover, the binding signal with SPIC is 1.31 fold enrichment (6-mer frequency, TF over GST control); in the test with ELF4, 1.42 fold enrichment (6-mer frequency, TF over GST control); in the test with ELK4, 1.69 fold enrichment (6-mer frequency, TF over GST control); with ETV2, 1.49 fold enrichment (6-mer frequency, TF over GST control); in the test with ELF3 it was 1.4 fold enrichment (6-mer frequency, TF over GST control); with CRX, 1.34 fold enrichment (6-mer frequency, TF over GST control). Further, the binding signal with ETV1 is 1.55 fold enrichment (6-mer frequency, TF over GST control).
